# Laboratory results as given in PubChem BioAssay.
# Where “and” joins values, the source holds several entries; their conditions need not be identical. Equal values may be shown once. Calls of active or inactive are those of the source.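 Rule for the calls, unless noted: active = inhibition at or above 50% relative to wild type and mutant plate controls; inactive = inhibition below 50%.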
# Legend:
# [1] = reduction of polyQ htt aggregates in cells – imaging, exon1htt(103Q)mCFP cells, high-content imaging, primary screen (AID 483;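 active = visual image review flags a hit and inhibition of aggregation exceeds 20%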;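 note: compound exposure lasted 3 days before fixation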;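 for nuclei count: percent of the per-plate median nuclei count of sample wells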); conditions: exon1htt(103Q)mCFP cell line, aggregate imaging, at 2 µM; inhibition of aggregation: stronger effect = higher value; nuclei count: measured here: cell count, toxicity
# [2] = endothelial E-selectin expression blockers – imaging, HUVEC, immunofluorescence, MLSMR starter and 10KST1 sets, primary screen (AID 487;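 active = visually confirmed hit in the image check and inhibition above 20%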;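 for inhibition: signal is fraction of cell area covered by stained E-selectin grains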;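 for nuclei count: 100% = median nuclei count of all wells on the same plate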); conditions: HUVEC TNFalpha-induced E-selectin immunofluorescence imaging, at 2 µM; inhibition: stronger effect = higher value; nuclei count: measured here: cell number, toxicity
# [3] = Primary imaging screen for DUSP6 inhibitors that restore phospho-Erk in transfected HeLa cells, chemical complementation (AID 609;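 active = compounds giving at least 50% inhibition in the cell-based MKP-3 phosphatase rescue imaging test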;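 for inhibition: phospho-Erk level distribution per well compared with pooled transfected vehicle control wells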); conditions: HeLa MKP-3 transfected, phospho-Erk imaging KS statistic, at 10 µM, cells stimulated with TPA for 15 min
# [4] = biological target: Dual specificity protein phosphatase 6 (Homo sapiens) (UniProt Q16828); test: as above; conditions: HeLa MKP-3 transfected, phospho-Erk imaging KS statistic; at 10 µM; stronger effect = higher value; cells stimulated with TPA for 15 min
# [5] = biological target: Voltage-gated potassium channel subunit beta-2 (Rattus norvegicus) (UniProt P62483); test: inhibitors of rat Kvbeta2 reductase activity – biochemical, NADPH fluorescence, primary screen (AID 622;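 active = fluorescence slope higher than the sample average by over 3 SD, cut at about -0.22 in these data, passing the limit was not always enough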;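 note: slope of raw intensity against log time taken from 70 to 1610 s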); conditions: recombinant KvBeta, 4-cyanobenzaldehyde reduction, at 10 µM, stronger effect = higher value
# [6] = biological target: Voltage-gated potassium channel subunit beta-2 (Rattus norvegicus) (UniProt P62483); test: enhancers of rat Kvbeta2 NADPH turnover – biochemical, NADPH fluorescence, primary screen (AID 623;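 active = NADPH fluorescence slope more negative than the mean of all samples by about 3 SD, 99.7% confidence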;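 note: fluorescence intensity change per second fitted from 20 to 320 s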); conditions: Recombinant KvBeta, NADPH fluorescence decrease slope, 10 min; at 10 µM; stronger effect = lower value
# [7] = biological target: Alpha-2C adrenergic receptor (Homo sapiens) (UniProt P18825); test: compounds altering alpha2C-coupled GIRK flux – cell-based, HEK293 alpha2C/GIRK1/2, thallium flux, primary screen (AID 624;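 active = fluorescence slope after compound addition differing from the mean of all screened samples at 99.7% confidence, in either direction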;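 note: slope of fluorescence ratio to pre-addition baseline per second over 15 to 24 s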); conditions: thallium flux BTC fluorescence, at 10 µM, actives lie on both sides
# [8] = loss of swimming-algae plug formation – whole organism, Chlamydomonas reinhardtii, WT vs cilia-less mutant, absorbance, 96-well, primary screen (AID 463189); conditions: Chlamydomonas reinhardtii gravitaxis, OD600 absorbance, 2 days; at 10 µM; stronger effect = higher value;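 note: 0% = wild type cc124 cells in DMSO and 100% = ciliumless bld1 mutant cells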
# [9] = blockers of RIG-like receptor reporter activation – cell-based, Sendai virus stimulus, luciferase, 10K MLSCN set, TLR/RLR signaling modifier project, primary screen (AID 602276;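 active = inhibition at or above 50% at 10 µM; inactive = inhibition below 50%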;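 note: firefly luciferase from ISG56 promoter only with Renilla not read in this screen; 0% = Sendai virus plus DMSO and 100% = medium plus DMSO without virus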); conditions: HEK293 RL24 IRF3 luciferase reporter, at 10 µM, stronger effect = higher value
# [10] = TLR3 IRF3 reporter activation blockers – cell-based, poly I:C stimulus, luciferase, 10K MLSCN set, primary screen (AID 602277;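 active = inhibition of the reporter signal at or above 50%; inactive = inhibition below 50%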); conditions: HEK293-TLR3 RL24 IRF3 luciferase reporter, at 10 µM, stronger effect = higher value
# [11] = inhibitors of larval lipid processing in zebrafish, primary screen, whole organism, PED6 fluorescence, gall bladder and intestine (AID 686;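 active = a full or partial loss of lipid-probe fluorescence in the fish gall bladder, intestine or both, judged by eye; inactive = no fluorescence loss, or compound toxic to the fish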;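 note: larvae 5 to 7 days old with five fish per well; signal comes from phospholipase A2 cleavage of quenched PED6 carried via bile; overnight exposure to compound and PED6 before scoring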); conditions: Zebrafish larvae PED6 lipid processing, fluorescence scoring; screened at 20 µM (by protocol)
# [12] = measured here: cell density z-score
# [13] = measured here: nuclear c-Myc green intensity z-score
# [14] = measured here: nuclear pErk red intensity z-score, stronger effect = higher value
# Chain of Dual specificity protein phosphatase 6 (Homo sapiens) (Q16828 whole entry, looked up): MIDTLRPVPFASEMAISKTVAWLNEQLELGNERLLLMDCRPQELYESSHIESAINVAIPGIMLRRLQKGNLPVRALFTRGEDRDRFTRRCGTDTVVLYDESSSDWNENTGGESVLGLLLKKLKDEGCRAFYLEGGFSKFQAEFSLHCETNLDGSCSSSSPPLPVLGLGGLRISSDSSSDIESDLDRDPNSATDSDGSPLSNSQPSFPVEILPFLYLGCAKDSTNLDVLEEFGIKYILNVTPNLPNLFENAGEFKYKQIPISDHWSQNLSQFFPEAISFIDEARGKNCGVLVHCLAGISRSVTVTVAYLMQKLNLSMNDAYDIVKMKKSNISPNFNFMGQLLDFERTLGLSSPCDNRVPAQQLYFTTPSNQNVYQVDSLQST
# Chain of Voltage-gated potassium channel subunit beta-2 (Rattus norvegicus) (P62483 whole entry, looked up): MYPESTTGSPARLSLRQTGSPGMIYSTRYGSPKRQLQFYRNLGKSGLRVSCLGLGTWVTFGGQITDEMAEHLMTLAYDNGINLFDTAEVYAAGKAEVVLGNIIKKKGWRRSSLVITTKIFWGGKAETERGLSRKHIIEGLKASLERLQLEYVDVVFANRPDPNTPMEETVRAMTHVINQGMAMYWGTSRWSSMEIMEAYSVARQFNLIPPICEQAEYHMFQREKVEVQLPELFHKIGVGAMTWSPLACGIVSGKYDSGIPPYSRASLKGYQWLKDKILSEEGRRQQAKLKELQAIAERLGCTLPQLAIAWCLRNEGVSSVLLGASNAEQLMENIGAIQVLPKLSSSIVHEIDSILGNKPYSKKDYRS
# Chain of Alpha-2C adrenergic receptor (Homo sapiens) (P18825 whole entry, looked up): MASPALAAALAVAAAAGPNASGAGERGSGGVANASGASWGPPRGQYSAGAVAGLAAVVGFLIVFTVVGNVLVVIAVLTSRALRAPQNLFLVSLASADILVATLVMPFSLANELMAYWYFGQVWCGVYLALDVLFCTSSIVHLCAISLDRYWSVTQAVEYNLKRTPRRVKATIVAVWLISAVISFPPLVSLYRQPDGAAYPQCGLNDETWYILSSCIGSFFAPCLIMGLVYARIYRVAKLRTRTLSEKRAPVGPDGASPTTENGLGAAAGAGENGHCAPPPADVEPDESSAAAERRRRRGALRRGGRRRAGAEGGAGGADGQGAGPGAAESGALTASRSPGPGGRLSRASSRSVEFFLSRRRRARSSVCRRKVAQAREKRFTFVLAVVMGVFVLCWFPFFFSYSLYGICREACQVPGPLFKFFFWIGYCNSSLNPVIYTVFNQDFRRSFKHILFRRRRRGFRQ
SMILES,inhibition of aggregation [1],nuclei count [1] [%],inhibition [2],nuclei count [2] [%],"z-score [3, 12]","z-score [3, 13]","z-score [3, 14]",inhibition [4],fluorescence slope [5],NADPH fluorescence slope [6],slope [7],inhibition [8],inhibition [9],inhibition [10],outcome [11]
CC(=O)O[C@]1(C(C)=O)CC[C@H]2[C@@H]3C=C(Cl)C4=CC(=O)CC[C@]4(C)[C@H]3CC[C@@]21C,-13.1% (inactive),100,-108% (inactive),126,-0.773,-0.174,-0.613,5.79% (inactive),-0.438 (inactive),-6.7e-05 (inactive),0.00452 (inactive),8.01% (inactive),-5.93% (inactive),38.2% (inactive),
CN(C)CCOC(C)(c1ccccc1)c1ccccn1 (centres undefined),21.5% (inactive),111,-17.5% (inactive),132,-0.381,0.211,-0.829,33% (inactive),-0.52 (inactive),2.3e-06 (inactive),0.00491 (inactive),-2.11% (inactive) and -8.4% (inactive),2.29% (inactive),19.2% (inactive),inactive
C[C@]12C=CC(=O)C=C1CC[C@H]1[C@@H]3C[C@@H](O)[C@](O)(C(=O)CO)[C@@]3(C)C[C@H](O)[C@@]12F,23.7% (inactive),50.2,-61.6% (inactive),117,-0.539,1.04,-0.0271,15.3% (inactive),-0.508 (inactive),-6.2e-05 (inactive),0.0055 (inactive),6.05% (inactive) and 21.3% (inactive),13.3% (inactive),37.9% (inactive),inactive
O=C(c1ccc(F)cc1)C1CCN(CCn2c(=O)[nH]c3ccccc3c2=O)CC1,-3.2% (inactive),96.4,-46.9% (inactive),112,0.976,0.365,0.163,14.6% (inactive),-0.453 (inactive),-6.9e-05 (inactive),0.00505 (inactive),4.84% (inactive) and -9.28% (inactive),0.811% (inactive),31.8% (inactive),inactive
CN(C)C(=O)Oc1ccc[n+](C)c1,-10% (inactive),104,-27% (inactive),132,-0.869,0.159,0.378,13.3% (inactive),-0.448 (inactive),-5.3e-05 (inactive),0.005 (inactive),-1.87% (inactive) and 14.9% (inactive),6.65% (inactive),26.9% (inactive),inactive
